Laboratory results: PubChem BioAssay (Tox21)
Inconclusive results are not listed. Calls of active or inactive are those of the source. Unless noted, the call rests on the fitted dose curve.

Tests used:
[1] = Nuclear factor erythroid 2-related factor 2/antioxidant responsive element (Nrf2/ARE) small molecule agonists: qHTS cell viability counter screen in human keratinocytes (AID 1919968; active means well fitted curve in the direction sought with a large enough effect in the repeat runs; an effect the other way counts as inactive or inconclusive; further: nearly all actives have a fitted effect of over 55% in size)
Summary of the method: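 Seed 1,500 KeratinoSens cells per well, then incubate 5 h at 37 C/5% CO2. Add compounds in DMSO and incubate 23 h. Add CellTiter-Fluor, wait 1 h and read fluorescence.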

[2] = Nuclear factor erythroid 2-related factor 2/antioxidant responsive element (Nrf2/ARE) small molecule agonists: luciferase reporter gene qHTS assay in human keratinocytes (AID 1919969); further: nearly all actives have a fitted effect of over 35% in size
[3] = target: Gonadotropin-releasing hormone receptor (Homo sapiens) (UniProt P30968); experiment: Human gonadotropin-releasing hormone receptor (GnRHR) small molecule agonists, calcium flux assay in GnRHR-HEK293 cells (AID 1920063); further: nearly all actives have a fitted effect of over 35% in size
Sequence of Gonadotropin-releasing hormone receptor (Homo sapiens) (P30968 whole entry, looked up): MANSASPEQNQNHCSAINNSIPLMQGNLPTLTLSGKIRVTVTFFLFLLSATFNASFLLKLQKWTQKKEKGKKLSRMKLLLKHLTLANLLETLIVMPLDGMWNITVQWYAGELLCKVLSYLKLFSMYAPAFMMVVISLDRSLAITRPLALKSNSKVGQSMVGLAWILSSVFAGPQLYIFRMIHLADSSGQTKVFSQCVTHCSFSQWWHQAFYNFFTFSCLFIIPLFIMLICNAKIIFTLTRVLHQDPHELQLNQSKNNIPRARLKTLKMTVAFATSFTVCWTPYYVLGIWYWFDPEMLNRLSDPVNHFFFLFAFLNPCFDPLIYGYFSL
Summary of the method: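 Cells: HEK293 stably expressing human GnRHR. Steps: overnight (18 h) culture, 1 h calcium dye loading at 37 C, compound addition, kinetic fluorescence read at 480/540 nm. Each compound tested at 15 concentrations in triplicate.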

[4] = target: KiSS-1 receptor (Homo sapiens) (UniProt Q969F8); experiment: Human kisspeptin (KISS1R) small molecule agonists, calcium flux assay in KISS1R-HEK293 cells (AID 1920064; active means well fitted curve in the direction sought with a large enough effect in the repeat runs; an effect the other way counts as inactive or inconclusive)
Sequence of KiSS-1 receptor (Homo sapiens) (Q969F8 whole entry, looked up): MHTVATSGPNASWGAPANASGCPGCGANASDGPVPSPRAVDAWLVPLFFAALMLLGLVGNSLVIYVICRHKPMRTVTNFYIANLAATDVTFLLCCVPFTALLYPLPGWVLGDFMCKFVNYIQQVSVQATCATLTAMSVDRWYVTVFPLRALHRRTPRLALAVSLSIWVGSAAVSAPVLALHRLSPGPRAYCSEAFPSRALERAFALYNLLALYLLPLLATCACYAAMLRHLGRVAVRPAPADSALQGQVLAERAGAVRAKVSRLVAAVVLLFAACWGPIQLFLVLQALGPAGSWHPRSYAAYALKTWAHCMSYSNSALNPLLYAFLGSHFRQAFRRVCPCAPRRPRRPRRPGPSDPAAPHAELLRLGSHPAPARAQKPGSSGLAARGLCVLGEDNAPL
Summary of the method: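 Cells plated and incubated 18 h; dye added, 1 h at 37 C; compounds in DMSO pinned in; signal read at 480/540 nm every second for 3 min. Each compound tested at 15 concentrations in triplicate.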

[5] = G protein-coupled receptor (GPCR) small molecule agonists, calcium flux assay: HEK293 wild type cell line counter screen (AID 1920065)
Summary of the method: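 Counter-screen of the Tox21 10K library for non-specific calcium release: dye-loaded cells received compounds in DMSO and were monitored by kinetic fluorescence (480/540 nm, 3 min). Fifteen concentrations, run in triplicate.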

[6] = p53 small molecule agonists, cell-based qHTS assay with human liver microsomes (AID 1963577)
Summary of the method: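 Compounds act here after metabolic activation: human liver microsomes and NADPH, both at 0.5 mg/mL final, were co-added to p53RE-bla cells. Incubation ran 16 h at 37 C, followed by LiveBLAzer detection.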

[7] = p53 small molecule agonists, cell-based qHTS assay with rat liver microsomes (AID 1963578)
Summary of the method: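 Read-out is beta-lactamase reporter fluorescence (LiveBLAzer, 2 h, room temperature, dark) in p53RE-bla cells treated 16 h at 37 C with compound, rat liver microsomes and NADPH, both 0.5 mg/mL final.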

[8] = p53 small molecule agonists, cell-based qHTS assay with human liver microsomes: qHTS cell viability counter screen (AID 1963579); further: nearly all actives have a fitted effect of over 45% in size
Summary of the method: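 Cells carrying the p53 response-element beta-lactamase reporter are treated for 16 h at 37 C with test compounds in the presence of human liver microsomes and NADPH (both 0.5 mg/mL final); ATP-based CellTiter-Glo luminescence then reports viability.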

[9] = p53 small molecule agonists, cell-based qHTS assay with rat liver microsomes: qHTS cell viability counter screen (AID 1963580); further: nearly all actives have a fitted effect of over 45% in size
Summary of the method: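 p53RE-bla HCT-116 cells (4,000/well) rested 5 h at 37 C, then given Tox21 compounds in DMSO with rat liver microsomes (0.5 mg/mL final) plus NADPH (0.5 mg/mL final) for 16 h at 37 C. Viability read by CellTiter-Glo luminescence after 30 min at room temperature.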

[10] = p53 small molecule agonists, cell-based qHTS assay: qHTS cell viability counter screen (AID 1963581); further: nearly all actives have a fitted effect of over 45% in size; further: potency means the concentration at half of the fitted maximal effect
Summary of the method: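 Cells: HCT-116 with p53 response element-driven beta-lactamase. Treatment: 16 h, 37 C, compounds in DMSO. Read: CellTiter-Glo luminescence after 30 min RT.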

[11] = p53 small molecule agonists, cell-based qHTS assay (AID 1963582; active means well fitted activation curve with a large enough effect in the signal ratio in the repeat runs, not every such curve was filed as active; the % refers to the signal ratio)
Summary of the method: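 Quantitative HTS in p53RE-bla cells: after a 5 h settling period, compounds delivered in DMSO were left on cells for 16 h at 37 C, and reporter induction was measured as fluorescence following 2 h substrate loading.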

[12] = cAMP Responsive Elements (CRE) small molecule agonists, cell-based qHTS assay (AID 1963590)
Summary of the method: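 Agonist mode qHTS in CRE-bla HEK 293T cells: compounds dosed from DMSO for 3 h at 37 C/5% CO2, followed by LiveBLAzer B/G FRET substrate for 2 h at room temperature.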

[13] = cAMP Responsive Elements (CRE) small molecule antagonists, cell-based qHTS assay (AID 1963591; active means well fitted inhibition curve with a large enough effect in the signal ratio in the repeat runs, not every such curve was filed as active; the % refers to the signal ratio)
Summary of the method: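 Antagonist mode: test compounds are co-incubated with the adenylyl cyclase activator NKH477 (0.25 uM final) on CRE-bla HEK293T cells for 3 h at 37 °C, followed by LiveBLAzer substrate loading.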

[14] = target: Beta-2 adrenergic receptor (Homo sapiens) (UniProt P07550); experiment: Adrenergic beta2 receptor (ADRB2) small molecule antagonists, cell-based qHTS assay (AID 1963592); further: series mostly up to about 92 µM; nearly all actives have a fitted effect of over 50% in size
Sequence of Beta-2 adrenergic receptor (Homo sapiens) (P07550 whole entry, looked up): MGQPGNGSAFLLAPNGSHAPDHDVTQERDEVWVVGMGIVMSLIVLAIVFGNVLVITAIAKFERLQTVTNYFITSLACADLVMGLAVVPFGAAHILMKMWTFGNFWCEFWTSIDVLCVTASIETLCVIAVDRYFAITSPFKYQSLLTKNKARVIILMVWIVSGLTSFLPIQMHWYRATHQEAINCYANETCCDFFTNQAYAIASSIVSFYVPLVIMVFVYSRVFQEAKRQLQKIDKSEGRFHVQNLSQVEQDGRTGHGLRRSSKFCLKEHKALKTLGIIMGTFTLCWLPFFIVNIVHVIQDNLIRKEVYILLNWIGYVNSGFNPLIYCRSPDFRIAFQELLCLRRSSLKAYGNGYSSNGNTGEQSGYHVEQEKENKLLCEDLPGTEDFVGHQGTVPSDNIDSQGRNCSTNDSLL
Summary of the method: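 Cells (CHO, stable ADRB2 overexpression) incubated 18-20hr at 37C; compounds added from DMSO; agonist mix (1nM isoproterenol, 100uM IBMX, 25uM Ro-20-1724) added; 0.5hr RT; d2-cAMP and anti-cAMP-cryptate added; 1hr RT; 665/615 nm read.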

[15] = target: D(2) dopamine receptor (Homo sapiens) (UniProt P14416); experiment: Dopamine D2 receptor (DRD2) small molecule agonists, cell-based qHTS assay (AID 1963594); further: nearly all actives have a fitted effect of over 35% in size
Sequence of D(2) dopamine receptor (Homo sapiens) (P14416 whole entry, looked up): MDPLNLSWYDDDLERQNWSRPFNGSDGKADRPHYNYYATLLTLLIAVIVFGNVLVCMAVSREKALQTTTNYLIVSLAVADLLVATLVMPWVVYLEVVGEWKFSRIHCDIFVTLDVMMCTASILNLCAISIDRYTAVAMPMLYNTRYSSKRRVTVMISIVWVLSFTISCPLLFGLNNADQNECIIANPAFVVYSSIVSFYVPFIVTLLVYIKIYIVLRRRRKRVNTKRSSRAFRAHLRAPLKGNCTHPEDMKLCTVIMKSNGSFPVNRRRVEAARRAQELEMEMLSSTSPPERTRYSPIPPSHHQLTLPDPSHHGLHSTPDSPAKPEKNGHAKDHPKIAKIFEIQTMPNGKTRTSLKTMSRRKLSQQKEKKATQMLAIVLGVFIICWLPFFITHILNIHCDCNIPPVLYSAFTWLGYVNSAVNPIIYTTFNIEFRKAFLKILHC
Summary of the method: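 HEK293 cells stably expressing DRD2 were cultured 24 h at 37 C, then given Ro20-1724 (0.1 mM final) and compounds for 10 min at room temperature. NKH477 (200nM) was then added for 30 min. cAMP was read by HTRF.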

[16] = target: D(2) dopamine receptor (Homo sapiens) (UniProt P14416); experiment: Dopamine D2 receptor (DRD2) small molecule antagonists, cell-based qHTS assay (AID 1963595; active means well fitted inhibition curve with a large enough effect in the signal ratio in the repeat runs, with a control signal flat; the % refers to the signal ratio; further: potency means the concentration at half of the fitted maximal effect)
Summary of the method: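 HEK293 cells stably expressing DRD2 were preincubated with 0.1 mM Ro20-1724, then with compound for 10 min at room temperature. Cells were stimulated with 200 nM NKH477 plus 12 nM quinpirole for 30 min, and cAMP was read by HTRF.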

[17] = target: Beta-2 adrenergic receptor (Homo sapiens) (UniProt P07550); experiment: Adrenergic beta2 receptor (ADRB2) small molecule agonists, cell-based qHTS assay (AID 1963593);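 further: CHO cells stably overexpressing human ADRB2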
Summary of the method: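 CHO cells stably over-expressing ADRB2 were plated overnight at 37C, then dosed with compounds plus a stimulation mix containing 100uM IBMX and 25uM Ro-20-1724 for 0.5hr at room temperature. cAMP was measured by HTRF competition, 1hr.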

Measured: Potency

O=C(O)CCNC(=O)c1ccc(N=Nc2ccc(O)c(C(=O)O)c2)cc1
inactive: [1] | [2] | [3] | [4] | [5] | [6] | [7] | [8] | [9] | [10] | [11] | [12] | [13] | [14] | [15] | [16]

CC(C)[C@H](N)C(=O)OCCOCn1cnc2c(=O)[nH]c(N)nc21
inactive: [1] | [2] | [3] | [4] | [5] | [6] | [7] | [8] | [9] | [11] | [12] | [13] | [14] | [17] | [15] | [16]
active: [10] 1.78 µM

NCCCC[C@H](N[C@@H](CCc1ccccc1)C(=O)O)C(=O)N1CCC[C@H]1C(=O)O
inactive: [1] | [2] | [3] | [4] | [5] | [6] | [7] | [8] | [9] | [10] | [11] | [12] | [13] | [14] | [17] | [15] | [16]

CC(C)(C)NC[C@H](O)COc1cccc2c1CCCC2=O
inactive: [1] | [2] | [3] | [4] | [5] | [6] | [7] | [8] | [9] | [10] | [11] | [12] | [13] | [15] | [16]

CCN(CC)CCNC(=O)c1cc(S(C)(=O)=O)ccc1OC
active: [16] 15 µM
inactive: [1] | [2] | [3] | [4] | [5] | [6] | [7] | [8] | [9] | [10] | [11] | [12] | [13] | [14] | [17]

Oc1cccc(O)c1O
inactive: [1] | [2] | [3] | [4] | [5] | [6] | [7] | [8] | [9] | [10] | [11] | [12] | [13] | [14] | [15] | [16]

O=C(O)CCNC(=O)c1ccccc1
inactive: [1] | [2] | [3] | [4] | [5] | [6] | [7] | [8] | [9] | [10] | [11] | [12] | [13] | [14] | [17] | [15] | [16]

CCOC(=O)c1ncn2c1CN(C)C(=O)c1cc(F)ccc1-2
inactive: [1] | [2] | [3] | [4] | [5] | [6] | [7] | [8] | [9] | [10] | [11] | [12] | [13] | [14] | [17] | [16]

COc1ccc([C@@H]2Sc3ccccc3N(CCN(C)C)C(=O)[C@@H]2OC(C)=O)cc1
inactive: [1] | [2] | [3] | [4] | [5] | [6] | [7] | [8] | [9] | [10] | [11] | [12] | [14] | [17] | [15] | [16]

O=C1OCCN1/N=C/c1ccc([N+](=O)[O-])o1
inactive: [1] | [2] | [3] | [4] | [5] | [6] | [7] | [8] | [9] | [10] | [11] | [12] | [13] | [14] | [17] | [16]

NC(=O)NC(=O)Cc1ccccc1
inactive: [1] | [2] | [3] | [4] | [5] | [6] | [7] | [8] | [9] | [10] | [11] | [12] | [13] | [14] | [17] | [15] | [16]

Cc1ccnc(NS(=O)(=O)c2ccc(N)cc2)n1
inactive: [1] | [2] | [3] | [4] | [5] | [6] | [7] | [8] | [9] | [10] | [11] | [12] | [13] | [16]

Oc1c(I)cc(I)c2cccnc12
inactive: [1] | [2] | [3] | [4] | [5] | [6] | [7] | [8] | [9] | [10] | [11] | [12] | [13] | [15] | [16]

COc1cc2nc(N3CCN(C(=O)C4CCCO4)CC3)nc(N)c2cc1OC (stereo not drawn)
inactive: [1] | [2] | [3] | [4] | [5] | [6] | [7] | [8] | [9] | [10] | [11] | [12] | [13] | [15] | [16]
